Source: PubChem BioAssay
Shn3 3UTR inh: reduction of Shn3 3'UTR firefly luciferase signal, primary screen, Schnurri-3 inhibitor project, cell-based, Clone20 osteoblasts, set 2; hit rate 0.52% among 360,000; Clone20 osteoblast Shn3 3'UTR firefly luciferase, 24 h; inhibition, % at 12.5 µM;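 active means mean inhibition of at least 75% with every replicate also reaching 75%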;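 further: 0% = median of neutral control wells and 100% = pilot-screen positive control compound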
MITF TRPM1 inh: inhibitors of MITF-dependent TRPM1 promoter reporter, primary screen, cell-based, SK-MEL-5, single point, luciferase | SK-MEL-5 TRPM1 promoter luciferase, 24 h | hit rate 0.83% among 330,000 | inhibition, % at 12.5 µM;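 active means mean inhibition across replicates of 60% or more, whatever share of single replicates reaches that level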
HIF-2a inh: HIF-2a reporter inhibitors, primary screen, luminescence, 786-0 RCC cells. hit rate 0.72% among 360,000. inhibition, % at 18.8 µM. 786-0 RCC cells HIF-2a reporter, luciferase luminescence, overnight;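 active means inhibition of the luminescence signal of 40% or more relative to plate controls, in a single-dose primary screen at 18.75 µM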
CF NFkB inh: inhibitors of PAF-induced NF-kB signaling, primary screen, cell-based, GFP fluorescence, uHTS; hit rate 0.86% among 360,000; KKLEB NF-kB-GFP reporter, GFP fluorescence overnight; inhibition, % at 5 µM; AID 588850, 2011;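 active means at least 50% inhibition at 5 µM, scaled per plate between neutral and stimulator controls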;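 further: PAF is a Pseudomonas aeruginosa culture filtrate used as stimulus; plate controls were PAF-stimulated DMSO wells for no effect and unstimulated DMSO wells for full effect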
KKLEB tox: cytotoxicity in KKLEB CF airway cells, primary screen, cytotoxicity control for CF NF-kB inhibitor project, cell-based, uHTS, fluorescence assay plates | KKLEB CF airway cells viability, ATPlite luminescence, overnight; stronger effect = lower value; cells stimulated with P. aeruginosa culture filtrate | activity change (cytotoxicity), % at 5 µM | hit rate 0.36% among 360,000 | AID 602141, 2011;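 active means corrected activity change at or below -50% at 5 µM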
Peg3 promoter: Peg3 promoter-driven luciferase inhibitors, primary screen, cell-based, HeLa, luciferase luminescence; hit rate 1.7% among 360,000; HeLa PEG-Prom luciferase reporter, overnight; inhibition, % at 20 µM;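 active means inhibition of at least 50% at 20 µM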
* = called active by the depositor; · = not tested or not shown. Rows were chosen to be rich in hits. Some 2.8% of all compounds tested hit in one or more screens of this group.

SMILES	Shn3 3UTR inh	MITF TRPM1 inh	HIF-2a inh	CF NFkB inh	KKLEB tox	Peg3 promoter
CCOC(=O)c1ccc2ncc(C(=O)OCC)c(Nc3ccc(N4CCOCC4)cc3)c2c1	24	12	8	65*	-4	88*
CCCOc1ccc2c(c1)C(=NN=C(N)N)c1cc(OCCC)ccc1-2	27	-11	-12	-2	-13	90*
C=CCn1c(C)cc(C(=O)CSc2nnc3c(Cl)cc(Cl)cn23)c1C	9	11	-14	-6	-70*	-6
COc1cccc(/C=C/C(=O)OCC(=O)Nc2nnc(-c3ccccc3)o2)c1	2	0	13	11	4	4
O=C(CCCN1C(=O)/C(=C/c2ccc3c(c2)OCO3)SC1=S)Nc1cccc(C(=O)O)c1	-4	10	88*	3	-24	28
COc1cc(OC)c2c(-c3ccccc3)cc(=O)oc2c1C(CCN1CCCCC1)c1ccc2c(c1)OCO2 (stereo not given)	11	46	1	22	-32	102*
CCc1nc2ccc(C(=O)NCCCn3ccnc3)cn2c1N(C)CCCc1ccccc1	-2	·	9	-1	-5	11
CC1CN(C(=O)/C=C/c2ccc([N+](=O)[O-])s2)CC(C)O1 (stereo not given)	-12	44	-9	-5	-8	11
O=C(O)COc1ccccc1/C=N/Nc1ccc(S(=O)(=O)N2CCOCC2)cc1[N+](=O)[O-]	0	3	18	-8	8	68*
O=C(c1ccco1)N1CCN(Cc2cc(=O)c(OCc3ccccc3F)co2)CC1	-36	0	-5	10	1	-5
COc1cc(C2NC(=O)NC(C)=C2C(=O)OCC2CCCCC2)ccc1O (stereo not given)	3	5	25	1	-10	18
Cc1ccc2nc(N3CCN(c4cccc(C)c4C)CC3)c3nnnn3c2c1	7	10	3	-5	3	10
O=C(Nc1nc2ccc(F)cc2s1)c1ccc([N+](=O)[O-])o1	-52	·	-177	81*	-62*	67*
COCCN(C(=O)CSc1n[nH]c(-c2ccccc2)n1)c1c(N)n(CC(C)C)c(=O)[nH]c1=O	-29	-2	6	-2	-3	-4
O=C1c2cccc3cccc(c23)C(=O)N1CC1CCN(CC(O)COc2ccc3ccccc3c2)CC1 (stereo not given)	48	9	-5	20	-15	100*
CNc1nc(-c2cccs2)cc(C(F)(F)F)c1C#N	22	2	14	0	6	4
Cc1cc(C)cc(OCC(O)CN2CCC(CN3C(=O)c4cccc5cccc(c45)C3=O)CC2)c1 (stereo not given)	73	71*	8	-12	-9	75*
CN(Cc1ccc(OC(F)F)cc1)C(=O)c1cccc(S(=O)(=O)N2CCN(Cc3ccccc3)CC2)c1	89*	31	13	11	-19	16
CCOC(=O)N1C/C(=C\c2ccccc2)C(=O)/C(=C/c2ccccc2)C1	80	104*	95*	89*	-10	112*
Cc1nn(CC(=O)NC2CCC(C)CC2)c(C)c1[N+](=O)[O-] (stereo not given)	-2	-1	9	-18	2	-7
Cc1ccc2c(C)nc(Nc3nc(CSc4nnnn4-c4ccccc4)cc(=O)[nH]3)nc2c1	-18	29	18	10	6	53*
CCCCCOc1ccc(CN2CCOCC2)cc1Cl	-126	-52	-185	-17	9	-231
Cc1cccc(C)c1OCc1cc(C(=O)N2CCN(c3ccccc3)CC2C)no1 (stereo not given)	-12	-11	-27	-73	-16	10
Cc1cc(NCCCn2ccnc2)n2ncc(-c3ccc(Cl)cc3)c2n1	4	-5	-162	55*	-55*	-55
OCCNCc1ccc(OCc2ccc(Cl)cc2Cl)cc1	-28	-23	-74	-8	3	-41
Nc1ccc(-c2nc3ccc(N)cc3o2)cc1	-52	1	-65	-5	-21	-210
